Bioassay records from PubChem.
NOD2 RIPK2 PPI – blocks binding of human NOD2 to RIPK2 | O43353 | CHO BLA complementation NOD2-RIPK2, CCF4 ratio | inhibition, % at 4.98 µM | 360,000 compounds, 0.38% hits | AID 624267; in the data active = inhibition above about 21%
Target sequence (O43353 whole entry, looked up): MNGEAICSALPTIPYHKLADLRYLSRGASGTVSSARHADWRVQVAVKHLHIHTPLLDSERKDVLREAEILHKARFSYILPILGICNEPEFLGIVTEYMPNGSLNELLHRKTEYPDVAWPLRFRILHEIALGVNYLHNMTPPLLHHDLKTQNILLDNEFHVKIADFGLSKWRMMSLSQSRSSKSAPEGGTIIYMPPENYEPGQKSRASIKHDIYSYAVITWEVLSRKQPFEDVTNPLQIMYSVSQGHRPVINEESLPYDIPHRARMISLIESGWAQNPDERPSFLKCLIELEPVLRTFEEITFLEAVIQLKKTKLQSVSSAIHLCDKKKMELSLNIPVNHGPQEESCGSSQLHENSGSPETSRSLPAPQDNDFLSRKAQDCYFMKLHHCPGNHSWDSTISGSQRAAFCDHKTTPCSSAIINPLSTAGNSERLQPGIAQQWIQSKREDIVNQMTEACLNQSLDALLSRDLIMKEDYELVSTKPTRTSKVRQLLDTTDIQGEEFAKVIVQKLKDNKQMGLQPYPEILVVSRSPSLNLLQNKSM
TLR9-MyD88 inh – inhibitors of human TLR9-MyD88 binding; Q9NR96+Q99836; CHO BLA complementation TLR9-MyD88, CCF4 FRET ratio; inhibition, % at 4.98 µM; 340,000 compounds, 0.21% hits; AID 504734;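 active = inhibition above the mean over all tested compounds plus 3 SD, cut at about 21% in these data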
TLR4-MyD88 BLA – TLR4-MyD88 interaction inhibition in cells; O00206+Q99836; HeLa CL3-4 TLR4/MyD88 BLA complementation, FRET ratio; inhibition, % at 8.4 µM; 200,000 compounds, 0.18% hits; AID 861; in the data active = inhibition above about 25%
ANO1 activ – activators or potentiators of mouse TMEM16A chloride channel; B-score at 10 µM; Q8BHY3; HEK293 TMEM16A/YFP-H148Q/I152L, iodide quench fluorescence; stronger effect = lower value; 340,000 compounds, 0.3% hits; AID 623877;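 active = fluorescence-ratio B-score plate-corrected deviation score at least 3 library SD below zero, with starting fluorescence score within 5 deviations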;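 note: channel opened by trigger with iodide after compound preincubation; score built on the fluorescence ratio of max minus min over baseline; more negative score means more quench and so TMEM16A activation or potentiation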
ANO1 block – blocks the mouse calcium-activated chloride channel TMEM16A; HEK293 TMEM16A/YFP iodide influx fluorescence, ionomycin; normalized B-score (activity score, 25-100; higher = stronger inhibition) at 10 µM; 310,000 compounds, 1.2% hits;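 active = ratio plate-corrected score three or more library SD toward inhibition, starting fluorescence score within five deviations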;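 note: score derived from kinetic fluorescence span divided by baseline fluorescence per well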
HTR2A ag – mouse HTR2A agonism via beta-arrestin recruitment; P35363; CHO-K1 mHTR2A beta-arrestin complementation, luminescence; percent of 30 µM serotonin response; activation, % at 7.6 µM; 360,000 compounds, 0.66% hits; AID 624169;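 active = activation above a run cutoff, the mean activation of all tested compounds plus 3 SD, cut at about 14% in these data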
TLR9-MyD88 conf – TLR9-MyD88 interaction inhibition, confirmation | inhibition, % at 4.98 µM | 680 compounds, 51% hits | shares compounds with TLR9-MyD88 inh | CHO TLR9/MyD88 BLA complementation, CCF4 FRET ratio;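 active = mean inhibition across three repeats above about 21% taken from the earlier screen, limit read from the data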;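 note: blue over green emission ratio reports constitutive TLR9 MyD88 association via BLA complementation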
BLA counter-1 – beta-lactamase reporter inhibition, counter-screen artifact; shares compounds with TLR9-MyD88 inh; CHO-BLA cells, CCF4 FRET ratio, BLA reporter; inhibition, % at 4.98 µM; 680 compounds, 7% hits;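 active = mean inhibition above a 50% cutoff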;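 note: counterscreen of TLR9-MyD88 hits on CMV-driven BLA in CHO-K1 cells; higher means less blue over green ratio so more BLA blockade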
TLR9 CHO tox – counter-screen for TLR9-MyD88 inhibitors: cytotoxicity in CHO cells; shares compounds with TLR9-MyD88 inh; luminescence; 680 compounds, 39% hits; inhibition, % at 4.98 µM; in the data active = inhibition above about 11%
TMEM16A reconf – TMEM16A (mouse) chloride channel inhibition, re-confirmation | 2,300 compounds, 39% hits | shares compounds with ANO1 block | HEK293 TMEM16A/YFP-H148Q, iodide quench fluorescence; ionomycin added to raise cell calcium | inhibition, % at 10 µM;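 active = mean duplicate percent inhibition, scaled so buffer wells are 0 and the reference blocker 100, over three buffer SD above buffer mean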
HEK293 Ca mobil – alters calcium mobilization in TMEM16A HEK293 cells, counter-screen; shares compounds with ANO1 block; TMEM16A/YFP HEK293, Fluo4 calcium mobilization; calcium response (% of ionomycin), % at 10 µM; 2,300 compounds, 2% hits; AID 652231;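 active = duplicate-averaged calcium signal over 20% of the ionomycin maximum, relative to buffer baseline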;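 note: each well's signal is peak minus trough fluorescence divided by its pre-addition baseline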
YFP-HEK293 quench – acts in parental YFP-HEK293 cells lacking TMEM16A, counter-screen; shares compounds with ANO1 block; iodide YFP quench, ionomycin; YFP ratio F(max-min)/F0 at 10 µM; 2,300 tested, under 10 active; AID 652233;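 active = yellow fluorescent protein signal ratio exceeding the buffer control mean by over 5 SD of those controls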;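 note: ratio is mean of duplicate wells from kinetic YFP trace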
ClC-1 inh – blocks the rat ClC-1 voltage-dependent chloride channel; ratio percent, % at 10 µM; shares compounds with ANO1 block; AID 652236; 2,300 tested, under 10 active; CHO ClC-1-YFP, iodide influx fluorescence quench; iodide control reads 0, buffer control 100;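 active = duplicate-mean ratio percent above the mean of iodide-only control wells, which defines zero, plus 5 of their SD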;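 note: higher percent means stronger block of ClC-1 iodide influx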
NOD2-RIPK2 conf – NOD2-RIPK2 interaction inhibition confirmed; AID 624370; CHO cells, NOD2-RIPK2 BLA complementation, CCF4 FRET; inhibition, % at 4.98 µM; shares compounds with NOD2 RIPK2 PPI; 1,200 compounds, 70% hits;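 active = mean inhibition across replicates above a set limit taken from the earlier primary screen, cut at about 21% in these data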
BLA counter-2 – NOD2-RIPK2 counterscreen BLA reporter activity; shares compounds with NOD2 RIPK2 PPI; CHO BLA reporter, CCF4 FRET ratio; inhibition, % at 4.98 µM; 1,200 compounds, 57% hits; AID 624371;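 active = mean inhibition above the low-control mean inhibition plus three low-control SD, cut at about 11% in these data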
Each line names hits and unclear results; the compound was inactive in the other large screens (follow-up assays come after a bar, where shown). Only some compounds are listed: those with a hit (about 2.4% of all), similar ones and a draw of the others.

Cc1ccc(C)n1-n1c(C)nc2sc(-c3ccccc3)cc2c1=O	ANO1 block 100 | TMEM16A reconf inactive | HEK293 Ca mobil inactive | YFP-HEK293 quench inactive | ClC-1 inh inactive
CSc1cccc(NC(=O)/C=C/c2ccc(Cl)cc2)c1	ANO1 block 100 | TMEM16A reconf 62% | HEK293 Ca mobil inactive | YFP-HEK293 quench inactive | ClC-1 inh inactive
CC(C)NC(=O)c1cc(C2CCCCN2C(=O)c2cc(C(C)(C)C)nn2C)on1 (configuration not stated)	none (no result: TLR9-MyD88 inh, TLR4-MyD88 BLA, ANO1 activ, ANO1 block)
NNC(=O)c1ccc(COc2ccc3ccccc3c2)o1	none (no result: TLR4-MyD88 BLA)
CC(C)(C)OC(=O)NCC(=O)Oc1cc2oc(=O)cc(-c3ccccc3)c2cc1Cl	NOD2 RIPK2 PPI 36.0, TLR9-MyD88 inh 47.0 | TLR9-MyD88 conf inactive | BLA counter-1 inactive | TLR9 CHO tox inactive | NOD2-RIPK2 conf 43.4 | BLA counter-2 48.3
CN(C)CCCNc1nc2cc(-c3cnn(Cc4ccccc4)c3)sc2c(=O)n1C	none (no result: TLR9-MyD88 inh, TLR4-MyD88 BLA, ANO1 activ, ANO1 block)
O=C(COc1ccc(Br)cc1)Nc1ccc(Cc2ccncc2)cc1	ANO1 block 100 | TMEM16A reconf inactive | HEK293 Ca mobil inactive | YFP-HEK293 quench inactive | ClC-1 inh inactive
C=CCN(CC=C)CCOc1ccccc1F	none
Cc1nn(-c2ccc(Cl)cc2)c2[nH]c(CCl)cc(=O)c12	ANO1 block 100 (no result: TLR4-MyD88 BLA) | TMEM16A reconf 45.5% | HEK293 Ca mobil inactive | YFP-HEK293 quench inactive | ClC-1 inh inactive
Cc1ccccc1NC(=O)c1nnn(-c2ccc3c(c2)OCCO3)c1N	none (no result: TLR4-MyD88 BLA)
O=C(O)c1cccc2c1C(=O)N(c1ccc3c(c1)Cc1ccccc1-3)C2=O	none (no result: TLR4-MyD88 BLA, ANO1 block)
O=C(c1cccc(COc2ccc(Cl)cc2Cl)c1)N1CCN(c2ccccn2)CC1	ANO1 block 100 | TMEM16A reconf inactive | HEK293 Ca mobil inactive | YFP-HEK293 quench inactive | ClC-1 inh inactive
COCCCNC(=S)N1CCN(c2nc(-c3ccccc3)cs2)CC1	ANO1 block 25 (no result: TLR4-MyD88 BLA) | TMEM16A reconf inactive | HEK293 Ca mobil inactive | YFP-HEK293 quench inactive | ClC-1 inh inactive
COc1ccc(CCNC(=O)C2CCCN(C(=O)N(C)C)C2)c(OC)c1 (configuration not stated)	none
Nc1nnc(SCc2ccc([N+](=O)[O-])cc2)s1	none
CC(C)OC(=O)c1nnn(-c2nonc2N)c1CSc1ccccn1	none
Nc1cc(C(=O)O)c(Oc2ccc(Cl)cc2Cl)cc1C(=O)O	none
C#CCOCCOCCOCCNc1nc(N2CCOCC2)nc(N2CCN(C(=O)[C@H]([C@@H](C)CC)n3cc(CCCCN)nn3)CC2)n1	none
CCOC(=O)N1CCN(Cc2nc(N)nc(Nc3ccc(Oc4ccccc4)cc3)n2)CC1	ANO1 block 25 | TMEM16A reconf 17% | HEK293 Ca mobil inactive | YFP-HEK293 quench inactive | ClC-1 inh inactive
CN(c1cccc(NC(=O)CCSc2ccccc2)c1)S(C)(=O)=O	none
CC[C@]12c3[nH]c4cc(-c5ccco5)ccc4c3CCN1C(=O)[C@@H](CC(=O)NCCc1ccccn1)C[C@@H]2C(=O)N1CCN(C(=O)C2CC2)CC1	none (no result: TLR4-MyD88 BLA, ANO1 activ, ANO1 block) | TLR9-MyD88 conf inactive | BLA counter-1 inactive | TLR9 CHO tox inactive
N#CC1=C(N)N2C(=C(C#N)C1c1ccc(Br)cc1)Nc1ccccc12 (configuration not stated)	ANO1 block 25 (no result: NOD2 RIPK2 PPI, TLR9-MyD88 inh, ANO1 activ, HTR2A ag) | TMEM16A reconf 16% | HEK293 Ca mobil inactive | YFP-HEK293 quench inactive | ClC-1 inh inactive
Fc1ccc2nc(Nc3nc4c(F)cc(F)cc4s3)sc2c1	none
Cc1ccc2nc(SCC(=O)N3CCC(Cc4ccccc4)CC3)nc(=O)n2c1	ANO1 block 100 (no result: TLR4-MyD88 BLA) | TMEM16A reconf 16.5% | HEK293 Ca mobil inactive | YFP-HEK293 quench inactive | ClC-1 inh inactive
CC(C)CNC(=S)N1CCC(c2nc(-c3ccc(F)cc3)no2)CC1	ANO1 block 100 | TMEM16A reconf inactive | HEK293 Ca mobil inactive | YFP-HEK293 quench inactive | ClC-1 inh inactive
O=C(Nc1ccc2[nH]ncc2c1)c1ccccc1Br	none (no result: TLR4-MyD88 BLA)
CCN(Cc1ccccc1)S(=O)(=O)c1ccc2oc(C(=O)O)c(C)c2c1	ANO1 block 25 | TMEM16A reconf inactive | HEK293 Ca mobil inactive | YFP-HEK293 quench inactive | ClC-1 inh inactive
CN(C)c1ccc(/C=C2\Oc3ccc(C#Cc4cccc(N)c4)cc3C2=O)cc1	NOD2 RIPK2 PPI 49.4, TLR9-MyD88 inh 45.0 (no result: TLR4-MyD88 BLA, ANO1 block) | TLR9-MyD88 conf 53.3 | BLA counter-1 60.0 | TLR9 CHO tox inactive | NOD2-RIPK2 conf 70.6 | BLA counter-2 78.5
Clc1c(Cl)c(Cl)c2n[nH]nc2c1Cl	ANO1 block 100, HTR2A ag 18 (no result: TLR4-MyD88 BLA) | TMEM16A reconf 44% | HEK293 Ca mobil inactive | YFP-HEK293 quench inactive | ClC-1 inh inactive
COc1ccccc1NC(=O)N1CCN(C)CC1	none
